SMN2 splice enh = SMN2 splice variant enhancement | HEK293 SMN2-luciferase splicing reporter, luminescence, 30-36 h | Potency, µM (titrated, usually from 46.1 µM), for the others: at the highest dose activity change, positive = activation, most hits filed as activators | 210,000 compounds, 2.8% hits | AID 1458; also: % of control where 0% means no effect; nearly all actives have a fitted effect of over 55% in size
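HEK293 cells carry an SMN2 minigene-luciferase reporter in which exon 7 inclusion puts luciferase in frame. Cells were seeded at 2000 cells/well, attached for 10-12 hours, then exposed to compounds for 30-36 hours at 37C before ONE-Glo luminescence.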
FLuc counter = firefly luciferase modulation, counter-screen for miR-21 project | AID 588342 | purified FLuc, Km substrates, luminescence inhibition | 360,000 compounds, 6.9% hits | Potency, µM (top dose mostly 57.5 µM), inactives show top-dose activity change, negative = inhibition, most hits filed as inhibitors;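 also: plate controls were vehicle for no effect and reference inhibitor for full effect; nearly all actives have a fitted effect of over 55% in size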
Target sequence (P08659 whole entry, looked up): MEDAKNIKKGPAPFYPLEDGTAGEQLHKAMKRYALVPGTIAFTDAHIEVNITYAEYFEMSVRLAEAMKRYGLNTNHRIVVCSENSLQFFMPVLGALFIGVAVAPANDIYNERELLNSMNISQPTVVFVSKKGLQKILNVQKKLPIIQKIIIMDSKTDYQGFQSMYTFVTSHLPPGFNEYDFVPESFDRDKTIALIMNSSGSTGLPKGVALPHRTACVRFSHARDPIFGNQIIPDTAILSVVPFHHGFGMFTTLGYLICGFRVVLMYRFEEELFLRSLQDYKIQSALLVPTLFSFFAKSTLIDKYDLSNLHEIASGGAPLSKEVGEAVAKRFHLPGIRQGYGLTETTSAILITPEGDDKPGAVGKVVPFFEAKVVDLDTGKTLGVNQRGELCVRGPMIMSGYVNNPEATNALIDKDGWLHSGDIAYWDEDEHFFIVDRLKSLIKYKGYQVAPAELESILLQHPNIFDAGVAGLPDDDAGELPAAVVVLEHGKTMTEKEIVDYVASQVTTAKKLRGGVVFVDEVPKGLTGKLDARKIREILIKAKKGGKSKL
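Purified P. pyralis luciferase (10nM final) with 10uM D-luciferin and 10uM ATP (Km levels) in 50mM Tris acetate pH 7.5, 10mM Mg acetate, 0.01% Tween-20, 0.05% BSA; qHTS 6-point titration, ~60 µM downward; luminescence read.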
ELG1 genotoxic = induces genotoxicity in HEK293T cells with luciferase-tagged ELG1; HEK293T ELG1-luciferase reporter, luminescence, 16 h; AID 504466; 330,000 compounds, 1.3% hits; Potency, µM (top dose mostly 46 µM), without a hit: top-dose activity change, positive = activation, hits mostly activators; also: % of control where 0% means no effect; nearly all actives have a fitted effect of over 60% in size
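16 hr compound incubation (37 °C, 5% CO2) of HEK293T cells carrying luciferase-tagged ELG1; luciferase then measured by ONE-Glo luminescence after 30 min at RT.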
Rab9 prom act = activates the Rab9 promoter; Huh7 Rab9 promoter-luciferase reporter, luminescence, 24 h; Potency, µM (highest dose often 9.22 µM), inactives show at the top dose activation, negative = inhibition, usual class: activators; 320,000 compounds, 2.8% hits; also: % of control where 0% means no effect; nearly all actives have a fitted effect of over 60% in size
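Rab9 promoter-driven luciferase in stably transfected Huh7 cells; 1500 cells/well rested 2 h, exposed to compound in DMSO for 24 h at 37 °C, 5% CO2. Luminescence read 10 min after adding luciferase reagent at ambient temperature.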
NPC1 prom act = activates the NPC1 promoter | AID 485313 | 320,000 compounds, 2.4% hits | Huh7 NPC1 promoter luciferase reporter, 24 h | Potency, µM (highest dose often 9.22 µM), for inactives: at the highest dose activation, actives largely listed as activators; also: % of control where 0% means no effect; nearly all actives have a fitted effect of over 60% in size
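Readout is luciferase luminescence, reflecting NPC1 promoter activation in stably transfected Huh7 cells after 24 h compound exposure at 37 °C in reduced-serum medium with 10% FBS.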
Luc counter = counter-screen: inhibitors of Kinase-Glo firefly luciferase; Potency, µM (titrated, usually from 38.3 µM), inactives show at the highest dose activity change, negative = inhibition, usual class: inhibitors; Q27757; 200,000 compounds, 0.28% hits; Kinase-Glo luciferase, ATP luminescence, 8 min; also: % is scaled to controls: 0 for no effect and ±100 for the full control effect; nearly all actives have a fitted effect of over 60% in size
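Recombinant Kinase-Glo luciferase, 10 uM ATP (linear range), luciferin; imidazole pH 7.2 / KCl / MgCl2 / Tween / BSA buffer; 8 min RT; luminescence.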
An asterisk follows results filed as active; u = inconclusive; x = no result shown. Most compounds without a hit are left out; they make up all but 7.5% or so of the library. Calls follow the shape of the dose curve; as a rule, active = well fitted curve in the direction sought with a large enough effect; inconclusive = small, poorly fitted or top-dose-only effect, or another doubt; inactive = no such curve, though single readings can be large; an effect the other way counts as inactive or inconclusive. Potency is read from the fitted curve at half-maximal effect.

SMILES | SMN2 splice enh | FLuc counter | ELG1 genotoxic | Rab9 prom act | NPC1 prom act | Luc counter
CC1CCN(C(=O)Cn2cnc3c(cnn3C(C)(C)C)c2=O)CC1 | 15.8µM* | u | u | 3.16µM* | u | -2.0%
CC(C)(C)n1ncc2c(=O)n(CC(=O)c3ccc(Cl)cc3)cnc21 | 17.8µM* | 7.57µM* | 17.6% | 3.16µM* | 2.82µM* | -4.3%
NC(=O)c1cc2c3ccccc3ccn2c1-c1ccccc1 | x | 21.3µM* | 11.6µM* | -15.2% | -2.1% | x
CC(=O)Nc1ccc2nc(C3CC3)n(Cc3ccc(Cl)cc3)c(=O)c2c1 | 10µM* | 21.3µM* | u | 3.55µM* | 3.55µM* | -4.5%
CC(=O)Nc1ccc(/C=C2\Sc3ccccc3C2=O)cc1 | x | 0.379µM* | u | 12.8% | -6.4% | x
CCN1CCN(Cc2ccc(NC(=O)Nc3ccccc3OC)cc2)CC1 | x | 10.7µM* | 18.4µM* | u | u | 4.0%
COc1ccc(N2C(=O)c3ccccc3NC2c2ccc(OC)c(CSc3ccccn3)c2)cc1 (stereo not given) | u | u | u | 25.1% | u | 2.4%
CN(CC(=O)Nc1ccc(F)cc1)C(=O)c1cc(-c2ccco2)nc2ccccc12 | x | u | -37.0% | 10.3% | -1.5% | x
N#C/C(=N\Nc1ccccc1[N+](=O)[O-])C(=N)N1CCCCC1 | 3.16µM* | 2.39µM* | u | 0.282µM* | 0.562µM* | -11.5%
Cc1ccc(NC(=O)C2CCCN(S(=O)(=O)c3cccc4nsnc34)C2)cc1C (stereo not given) | -8.6% | -4.0% | x | x | x | x
COc1ccc(OC)c2[nH]c(C(=O)N/N=C/c3ccccc3O)cc12 | x | u | u | -35.9% | -41.8% | x
O=[N+]([O-])c1cccc(S(=O)(=O)Nc2cccc(-c3ccc(N4CCOCC4)nn3)c2)c1 | x | 2.13µM* | u | u | 25.1% | x
O=C(N/C(=C/c1cccs1)c1nc2ccccc2[nH]1)c1ccccc1 | -13.8% | -0.9% | 1.2% | 5.1% | 0.4% | -2.6%
CCN1CCN(S(=O)(=O)c2ccc(C(=O)Nc3sc4c(c3C(N)=O)CCN(CC)C4)cc2)CC1 | x | 1.1% | -1.2% | -4.5% | 0.8% | x
CCC1CSC(=Nc2ccc(C)cc2)N1C(=O)CN1C(=O)NC2(CCCC2)C1=O (stereo not given) | x | 16.9µM* | 2.59µM* | 0.794µM* | 0.562µM* | x
CCCn1cnc2cc(NCc3cccc(OC)c3O)ccc21 | -2.1% | 12µM* | u | -3.5% | 18.3% | -4.2%
C=C(C)[C@@H]1CC=C(CN2CCC(CCOC)(C(=O)OCC)CC2)CC1 | x | -0.2% | -1.2% | -2.4% | -1.8% | -1.9%
CN(Cc1ccccc1)C(=O)COC(=O)CN1C(=O)c2ccccc2C1=O | x | x | 0.9% | x | x | x
CSc1n[nH]c(NCc2ccc(C)cc2)n1 | 15.8µM* | 23.9µM* | u | u | 29.4% | -0.3%
COC(=O)c1cc(-c2ccc3c(c2)OCO3)nc2ccccc12 | -22.8% | 16.9µM* | -6.3% | 0.9% | -10.2% | -6.1%
Cc1cc(N2CCN(C(=O)c3ccco3)CC2)n2ncc(-c3ccccc3)c2n1 | 12.9% | 12µM* | 2.2% | 3.55µM* | u | -4.1%
CN(C)C=Nc1ccc(Cl)c(Cl)c1 | x | -13.1% | 1.9% | -4.9% | -2.2% | x
Cc1ccccc1OCC(=O)OCC(=O)Nc1ccc2c(c1)OCCO2 | x | x | 0.6% | -0.5% | -1.2% | x
CCOC(=O)c1[nH]c2ccc(F)cc2c1NC(=O)c1cc(OC)c(OC)c(OC)c1 | 22.4µM* | 1.0% | 0.7% | 8.1% | -0.2% | 1.7%
CC(C)CCNC(=O)CCCOc1cc(=O)n(C)c2ccccc12 | 12.6µM* | 4.6% | u | -1.3% | -8.4% | -0.6%
CCOC(=O)N1CCN(C(=O)c2ccccc2NC(=O)COc2ccccc2)CC1 | x | -19.5% | -4.3% | 4.3% | 21.6% | x
CCn1c(C)nc2cc(C(=O)NN=Cc3ccccc3OC(F)F)ccc21 | x | x | 15.0% | x | x | x
